Hits are enriched below; roughly 1.5% of the tested compounds scored in any of these assays.
IDE inh – human IDE inhibitors in live cells, primary screen, fluorescence polarization, HEK cells, FAbetaB substrate. actives 0.41% (n = 320,000). inhibition, % at 5.59 µM. FAbetaB cleavage;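 active = percent inhibition above the average of all tested compounds plus 3 SD, set per screening campaign, cut at about 16% in these data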;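 note: IDE supplied by intact live HEK cells; FP after avidin binding of uncleaved biotin substrate so inhibition keeps polarization high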
Target sequence (P14735 whole entry, looked up): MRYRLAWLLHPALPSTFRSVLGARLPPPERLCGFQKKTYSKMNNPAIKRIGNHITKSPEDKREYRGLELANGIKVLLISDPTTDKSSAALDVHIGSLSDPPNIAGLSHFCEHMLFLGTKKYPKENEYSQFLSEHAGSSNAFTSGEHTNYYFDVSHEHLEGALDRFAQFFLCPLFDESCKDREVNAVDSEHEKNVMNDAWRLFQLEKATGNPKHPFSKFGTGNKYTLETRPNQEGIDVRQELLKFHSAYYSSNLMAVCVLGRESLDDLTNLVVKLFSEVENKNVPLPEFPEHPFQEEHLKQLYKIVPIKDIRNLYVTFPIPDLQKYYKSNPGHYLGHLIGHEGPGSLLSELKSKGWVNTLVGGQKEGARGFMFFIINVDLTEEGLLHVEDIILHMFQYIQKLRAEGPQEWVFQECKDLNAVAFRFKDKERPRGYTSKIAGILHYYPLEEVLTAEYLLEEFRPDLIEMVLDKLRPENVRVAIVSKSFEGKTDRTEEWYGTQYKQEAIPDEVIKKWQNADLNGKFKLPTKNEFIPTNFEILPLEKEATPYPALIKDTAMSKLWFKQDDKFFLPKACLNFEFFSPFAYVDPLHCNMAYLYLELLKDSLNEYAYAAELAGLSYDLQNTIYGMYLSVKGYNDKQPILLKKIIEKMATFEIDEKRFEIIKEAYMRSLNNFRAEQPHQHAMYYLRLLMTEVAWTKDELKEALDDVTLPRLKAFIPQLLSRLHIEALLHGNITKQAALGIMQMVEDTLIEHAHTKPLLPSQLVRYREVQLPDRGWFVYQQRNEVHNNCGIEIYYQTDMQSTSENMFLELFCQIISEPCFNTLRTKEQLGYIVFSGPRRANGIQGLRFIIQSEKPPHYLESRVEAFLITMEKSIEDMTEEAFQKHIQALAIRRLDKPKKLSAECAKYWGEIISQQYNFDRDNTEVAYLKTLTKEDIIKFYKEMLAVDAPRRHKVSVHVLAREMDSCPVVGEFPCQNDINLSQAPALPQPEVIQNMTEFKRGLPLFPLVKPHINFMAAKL
IDE cell activ – human IDE activators in live cells, primary screen, fluorescence polarization, HEK cells, FAbeta-B substrate; activation, % at 5.96 µM; actives 0.073% (n = 340,000); FAbeta-B cleavage; 0% vehicle, 100% cell-free pure enzyme wells;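 active = activation above the mean of all tested compounds plus 3 SD, set per screening campaign, cut at about 17% in these data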
RTF Ca sens act – cardiac RTF calcium sensitivity activators, primary screen, biochemical, IANBD-TnC fluorescence, EC20 calcium; IANBD-labeled TnC RTF fluorescence at EC20 calcium; 0% EC20 calcium, 100% full calcium; activation, % at 7.2 µM; actives 0.24% (n = 340,000); AID 493008, 2010;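 active = activation above the mean over all tested compounds plus 3 SD, cut at about 30% in these data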;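 note: rise in fluorescence read as greater calcium sensitivity of cardiac thin filaments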
RTF Ca sens inh – cardiac RTF calcium sensitivity inhibitors, primary screen, biochemical, IANBD-TnC fluorescence, EC70 calcium. Troponin I, cardiac muscle (Homo sapiens) + Troponin T, cardiac muscle (Homo sapiens) + …. IANBD-labeled cardiac RTF, Ca2+ fluorescence. inhibition, % at 7.15 µM. actives 0.12% (n = 340,000);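 active = inhibition above the mean inhibition of all tested compounds plus 3 SD, cut at about 17% in these data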;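 note: assay run at fixed EC70 calcium of 1.6 mM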
CRFR2-BP antag – antagonists of CRF-BP/CRF-R2 complex, primary screen, cell-based, HEK293, calcium dye fluorescence, uHTS; CRF-induced calcium fluorescence; inhibition, % at 11.8 µM; actives 0.59% (n = 350,000);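 active = inhibition of the ligand-induced calcium signal above about 50% at the single tested concentration, limit read from the data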
CRFBP-R2 agonist – agonists of CRF-BP/CRF-R2 complex, primary screen, cell-based, HEK293, calcium dye fluorescence, uHTS. CRF-binding protein / CRF receptor 2 complex (human). calcium dye fluorescence (FLIPR); percent of saturating CRF peptide response. activation, % at 13.2 µM. actives 0.46% (n = 350,000). AID 588473, 2011;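 active = activation of at least 50%, plus an integration ratio under a set limit after plate pattern correction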
Each line names hits and unclear results; the compound was inactive in the other large screens.

O=C(NCc1nnc(SCC(=O)N2CCCC2)o1)c1ccccc1F	none
COc1ccc(N(CC(=O)NCCSc2ccccn2)S(=O)(=O)c2ccccc2)cc1OC	none
CCN(CC)c1ccc2cc(-c3nc(-c4cc5ccccc5oc4=O)cs3)c(=O)oc2c1	RTF Ca sens act 95.1, CRFBP-R2 agonist 194.9 (no result: IDE inh)
CCO[C@H]1OC(C(=O)N2CCN(C)CC2)=C[C@@H](C2CC2)[C@@H]1CCCO	none
Cc1ccc2[nH]cc(/C=C/c3cc[n+](C)cc3)c2c1	RTF Ca sens act 230 (no result: IDE inh)
CCOc1ccc(NC(=S)N2CCC(C(O)(c3ccccc3)c3ccccc3)CC2)cc1	CRFR2-BP antag 56
COC(=O)C1=C(C)N(C)C(C)=C(C(=O)OC)C1c1ccc(F)c(Br)c1	CRFR2-BP antag 54.8
Cc1cccc(Oc2ccc(NC(=O)c3ccccc3C(=O)O)cc2)c1C	CRFBP-R2 agonist 81
COC(=O)c1ccc(CSc2nc3c(cnn3-c3ccc(F)cc3)c(=O)[nH]2)o1	CRFR2-BP antag 52
CC(=O)NC(CC(=O)NNC(=O)c1cccs1)c1ccccc1 (stereo unspecified)	none
O=C1Cc2ccccc2Sc2ccc(O)cc21	CRFBP-R2 agonist 92
CC1(C)CCN2CCC(C)(C)c3c(O)ccc1c32	RTF Ca sens act 85.3, CRFBP-R2 agonist 117.8
O=C(CSc1nc2ccccc2n1CCc1ccccc1)NC1CC1	none
CCOc1cc(/C=C2\CCCc3c2nc2ccccc2c3C(=O)O)ccc1OC	CRFBP-R2 agonist 201
CCOC(=O)C1(Cc2ccccc2)CCN(Cc2cn(CC(=O)OC)c3ccccc23)CC1	none
COc1ccccc1OCC(=O)NCC1CCCN(C(=O)c2ccccc2C(C)=O)C1 (stereo unspecified)	CRFR2-BP antag 68
CC(=O)N1CCCN(Cc2nc(C3(c4ccc(C)cc4)CCCC3)no2)CC1	none
Cc1ccc(S(=O)(=O)N(Cc2ccccc2)c2ccccc2C(=O)Nc2ccccc2C(=O)NCc2ccco2)cc1	none
COc1ccc(C(=O)NC(C)c2cccnc2)cc1S(=O)(=O)N(C)Cc1ccccc1 (stereo unspecified)	none
COc1cc(C(=O)OC2CC3CCC2(C)C3(C)C)ccc1OC(C)=O (stereo unspecified)	none
COc1ccc(N2CCN(C3CCCCC3NS(=O)(=O)c3ccc(Cl)cc3)CC2)cc1 (stereo unspecified)	CRFBP-R2 agonist 70
CCSc1ncc(CO)c(N)n1	none
C[C@]1(CC/C(=C/CO)CO)[C@H](CO)CC[C@@]23COC(=O)C2=CCC[C@@H]31	none
O=S(=O)(Nc1cc(Cl)ccc1-n1cncn1)c1ccccc1Cl	CRFR2-BP antag 106
[O-][n+]1c2c(c3c4non(O)c4ccc31)CCCC2	CRFR2-BP antag 53, CRFBP-R2 agonist 85
N#CC(c1ccc(Cl)cc1)c1ccc2c(C(F)(F)F)cc(C(F)(F)F)nc2n1 (stereo unspecified)	CRFR2-BP antag 69.4
COc1ccc(CCNC(=O)CCCCCNc2nc(=S)[nH]c3ccccc23)cc1OC	none
COc1ccc(OCCC(=O)OCC(=O)NCCc2ccccc2)cc1	none
Cc1ccc(CS(=O)(=O)c2ncc(Cl)c(C(=O)Nc3ccc(OC(F)F)cc3)n2)cc1	CRFR2-BP antag 54.4
NNC(=O)/C(=C/c1cccs1)NC(=O)c1ccccc1Cl	none
CCn1c(/C=C/c2c[nH]c3ccccc23)nc2ccccc2c1=O	none
CCOc1ccc(N(CC(=O)N2CCCC2)S(=O)(=O)c2ccc(Cl)cc2)cc1	none
Cc1[nH]c(=O)c(C#N)cc1-c1csc(-c2ccccc2)n1	CRFR2-BP antag 51
CC1CCCCC12NC(=O)N(CC(=O)Nc1ccc(Cl)c(S(=O)(=O)N3CCOCC3)c1)C2=O (stereo unspecified)	none (no result: IDE inh)
CN1CCCC(CC2c3ccccc3Sc3ccccc32)C1 (stereo unspecified)	none
Cc1cccc(C)c1NC(=O)COC(=O)c1c2c(nc3ccccc13)/C(=C\c1ccc3c(c1)OCO3)CCC2	CRFBP-R2 agonist 95
COc1cccc(CSc2nnc(C(F)(F)F)n2Cc2ccc(F)cc2)c1	CRFR2-BP antag 64.3
CC1(C2CC2)NC(=O)N(CC(=O)Nc2ccccc2F)C1=O (stereo unspecified)	CRFR2-BP antag 54 (no result: IDE inh)
CC(C)NC(=O)Nc1ccc2c(c1)C(=O)N([C@H](C)CO)C[C@H](C)[C@@H](CN(C)S(=O)(=O)c1ccc(F)cc1)O2	none
Fc1ccc(COc2ccccc2CNCc2ccncc2)cc1	IDE inh 17.4
CC1=NN(c2ccccc2)C(=O)/C1=C\C=C1/N(C)c2ccccc2C1(C)C	CRFBP-R2 agonist 52
CCCCn1c(N)c(N(CC(C)C)C(=O)C2CCN(S(=O)(=O)c3ccc(OCC)cc3)CC2)c(=O)[nH]c1=O	none
CC(NC(=O)c1ccco1)c1nc(-c2ccccc2)no1 (stereo unspecified)	none
O=C(NCc1cc(C(F)(F)F)ccc1Cl)c1cccc2c1C(=O)c1ccc(N3CCCCC3)cc1S2(=O)=O	CRFBP-R2 agonist 53
CCN(CCO)C(=O)c1ccc2nc(Cc3cccc(Cl)c3)oc2c1	none
Cc1cccn2c(=O)c3cc(S(=O)(=O)c4ccccc4)c(=N)n(Cc4ccco4)c3nc12	none
O=C(Cc1cccs1)Nc1nc2c(ccc3ccccc32)s1	CRFR2-BP antag 53
Cc1ccc(CNCCCSc2nc(C)cc(C)n2)cc1	none
Cc1cc(NC(=O)C(C)C)ncc1NC(=O)CCc1ccccc1	CRFBP-R2 agonist 141
Cc1ccc(-n2nnnc2C(Cl)(Cl)c2nnnn2-c2ccc(C)cc2)cc1	CRFBP-R2 agonist 72.2
C[C@H](CO)N1C[C@H](C)[C@@H](CN(C)C(=O)Nc2ccc3c(c2)OCO3)Oc2ccc(NC(=O)CCC(F)(F)F)cc2C1=O	none

Bioassay records (PubChem)
